Measurements: PubChem BioAssay (NCI)
The panel holds about 83,000 compounds, 20% with a hit somewhere; the sample as a whole holds those more often.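 Values shown are percent growth following 48 h exposure of cells in 96-well plates to a single concentration of compound; below 10 was considered active.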 A number with no mark means an inactive call. The source made the active and inactive calls.

Tested on: HL-60(TB) leukemia
Test: NCI-60 one-dose screen, 48 h (100 = growth as untreated, 0 = no growth, -100 = all killed)
Settings: 10 µM unless noted

Row | SMILES | growth
1 | Nc1ccc(C2=NN(C(=O)c3cc(-c4ccc(Cl)cc4)nc4ccccc34)C(c3ccc(Cl)cc3)C2)cc1 (stereo unspecified) | -4.63% (active)
2 | COc1ccc(S(=O)(=O)N2CCN(c3cc4c(cc3F)c(=O)c(C(=O)O)cn4C3CC3)CC2)c(OC)c1 | 87.1%
3 | C[C@]12CCc3nc(Nc4ccccc4)sc3C1=CC[C@@H]1[C@@H]2CC[C@]2(C)/C(=N/NC(N)=S)CC[C@@H]12 | 49%
4 | COc1ccc(Cn2cc(Cn3cc(C=C4C(=O)NC(=O)NC4=O)c4ccccc43)nn2)cc1 | 82.6%
5 | CCCc1n(Cc2ccc3ccccc3c2)cc[n+]1Cc1ccc2ccccc2c1 | -53.1% (active)
6 | S=c1sc2c(Cl)nc(-c3cccnc3)nc2n1-c1ccccc1 | -52.5% (active)
7 | Cc1ccc(Cc2cnc(NC(=O)c3cc(C)oc3C)s2)cc1 | 79.1%
8 | Cc1cc(C#Cc2ccccc2)ccc1-n1c(/C=C/c2ccc(F)cc2)nc2ccccc2c1=O | 34.3%
9 | O=C(/C=C/c1ccc(Cl)cc1)c1ccc(Nc2nc(NCCO)nc(N3CCOCC3)n2)cc1 | 99%
10 | CCOc1ccc(/C=C(\C#N)c2cc3ccccc3[nH]2)cc1 | 43.7%
11 | CN(C)c1ccc(/C=C\C2=[N+](C)c3ccccc3C2(C)C)cc1 | 22.9%
12 | Cc1[nH]c(-c2nc3ccccc3[nH]2)c(C)c1C(=O)N1CCOCC1 | 111%
13 | Cc1ccc(C(=O)C(Br)C(Br)c2ccccc2)cc1 (stereo unspecified) | 45.1%
14 | COc1cccc(-c2nc3sccn3c2-c2ccnc(NCCNS(=O)(=O)c3ccccc3)c2)c1 | -18.1% (active)
15 | CN(C)c1ccc(/C=C/c2ccnc3c(O)cccc23)cc1 | -26% (active)
16 | Oc1ccc2ccccc2c1N=Nc1ccccn1 | -32.4% (active)
17 | CO[C@H]1/C=C/O[C@@]2(C)Oc3c(C)c(O)c4c(O)c(c(/C=N/N5C(C)CN(Cc6ccccc6)CC5C)c(O)c4c3C2=O)NC(=O)/C(C)=C\C=C\[C@H](C)[C@H](O)[C@@H](C)[C@@H](O)[C@@H](C)[C@H](OC(C)=O)[C@@H]1C (stereo partly specified) | 161%
18 | O=C(c1ccccc1)c1cccc(C(Br)Br)c1 | 87.6%

Row | SMILES | growth
19 | COc1cc(-c2nc3ccc(C)cc3[nH]2)ccc1OCC(=O)N=Nc1c(O)[nH]c2ccccc12 | -34.3% (active)
20 | COC(CCCl)c1ccc(Cl)cc1 (stereo unspecified) | 94.2%
21 | CC(C)(c1ccccc1)c1cc(O)c(C(C)(C)c2ccccc2)cc1O | -6.95% (active)
22 | COc1cc(/C=C\c2cc(/C=C\c3ccc(O)c(OC)c3)n(C(=O)CNc3ccc(Cl)cc3)n2)ccc1O | -11.6% (active)
23 | CSc1nc(NCc2ccccc2)c(C#N)c(-c2cccc([N+](=O)[O-])c2)n1 | 107%
24 | CC(C)[C@]12O[C@H]1[C@@H]1O[C@]13[C@]1(O[C@H]1C[C@H]1C4=C(CC[C@@]13C)C(=O)OC4)[C@@H]2OC(=O)CN(C)C | -24.3% (active)
25 | CN1CCN(CC(=O)N2c3cccc4cccc(c34)N(C(=O)CN3CCN(C)CC3)C2c2cn(-c3ccccc3)nc2-c2cccc([N+](=O)[O-])c2)CC1 | -60% (active)
26 | COc1cc(-c2nn(-c3ccc(NC(=O)NCCNS(=O)(=O)c4ccc(F)cc4)cc3)cc2-c2ccncc2)ccc1Cl | -9.47% (active)
27 | O=C1/C(=C\c2cccn2Cc2ccc(F)cc2)c2ccccc2N1c1c(Cl)cccc1Cl | 96.5%
28 | O=C1c2ccccc2C(=O)c2cc(Cn3c[n+](Cc4ccc5ccccc5c4)c4ccccc43)ccc21 | -49.2% (active)
29 | Nc1nc(Nc2ccc(OCc3cccc(F)c3)cc2)c2c(n1)[nH]c1ccc(O)cc12 | -64.8% (active)
30 | CC(=O)CS(C)(=O)=O | 100%
31 | C=C(Cl)[C@@](Cl)(CBr)CC[C@@H](Br)C(C)(C)Cl | -68.1% (active)
32 | CN1CC=C(c2cc(NC(=O)Nc3ccc(Oc4ccnc(NC(=O)C5CC5)c4)c(F)c3)cc(C(F)(F)F)c2)CC1 | -18.3% (active)
33 | O=C(O)CCCn1c(SCc2c(Cl)cccc2Cl)nc2ccsc2c1=O | -4.86% (active)
34 | COc1ccc(-c2nn(-c3cccc(NC(=O)c4cccc(C(F)(F)F)c4)c3)cc2-c2ccncc2)cc1Cl | 4.23% (active)
35 | Nc1nc(Nc2cccc(F)c2)nc2ccccc12 | 28.6%
36 | C=CCN(CC#N)CC=C | 106%
